Bioassay records as filed in PubChem BioAssay.
Polio RdRp inh: poliovirus RdRp elongation inhibitors, primary screen, biochemical, fluorescence polarization, total intensity | Genome polyprotein (Poliovirus type 1 (strain Mahoney)), P03300 | poliovirus polymerase elongation; hits give low values | % elongation, % (compound at 16.7 µg/mL) | 150,000 tested, 0.66% active; in the data active means % elongation below about 90%
Target sequence (P03300 1749-2209 limits assumed): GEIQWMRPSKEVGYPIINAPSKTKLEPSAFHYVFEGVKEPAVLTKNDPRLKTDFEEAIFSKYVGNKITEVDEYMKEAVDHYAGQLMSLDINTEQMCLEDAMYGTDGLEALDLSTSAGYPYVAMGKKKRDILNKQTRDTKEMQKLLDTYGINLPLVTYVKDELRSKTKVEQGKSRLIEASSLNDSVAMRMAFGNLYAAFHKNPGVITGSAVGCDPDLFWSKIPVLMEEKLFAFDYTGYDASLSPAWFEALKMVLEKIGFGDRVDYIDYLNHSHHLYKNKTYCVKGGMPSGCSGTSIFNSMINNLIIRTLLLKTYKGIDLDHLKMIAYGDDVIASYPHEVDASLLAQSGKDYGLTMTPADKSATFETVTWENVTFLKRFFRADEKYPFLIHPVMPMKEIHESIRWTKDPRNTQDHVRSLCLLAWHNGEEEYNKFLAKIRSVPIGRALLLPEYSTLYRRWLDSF
MbtI inh: MbtI salicylate synthase inhibitors, primary screen, biochemical, fluorescence intensity | P9WFX0 | purified MbtI enzyme, fluorescence intensity read-out | inhibition, % (concentration not given with the values) | 100,000 tested, 0.89% active | AID 493033, 2011; in the data active means inhibition mostly above about 56%, no sharp cut-off; inactive means mostly below about 77%
Mtb MenB inh: M. tuberculosis MenB inhibitors, primary screen, biochemical, absorbance; 1,4-dihydroxy-2-naphthoyl-CoA synthase (Mycobacterium tuberculosis (strain ATCC 25618 / …; MenB enzyme assay, absorbance read-out; inhibition, % (no concentration beside the values); 100,000 tested, 0.43% active; AID 540299, 2011; in the data active means inhibition above about 21%, passing the limit was not always enough
The depositor's hits bear a star; / = no result given. A selection: hits, their analogues and other compounds. The true share with any hit is near 1.4%.

SMILES	Polio RdRp inh	MbtI inh	Mtb MenB inh
Cc1nnc(SCC(=O)Nc2ccc(Cl)cc2Cl)n1C	101	-13	/
CCN1CCOC(CC(=O)Nc2ccccc2C)C1=O (configuration not stated)	105	75*	-6
CC1=C(C#N)C(=O)NC(=O)/C1=C/c1ccc(N(C)C)cc1	99	17	9
Cn1cccc1C=NN1CCN(Cc2ccccc2)CC1	102	9	3
O=C(CSc1ccc(-c2cccs2)nn1)c1cccs1	98	18	-17
COc1ccc(C(=O)[C@@H]2[C@@H](c3cccs3)C(C#N)(C#N)[C@H]3C=Cc4ccccc4N23)cc1	/	-4	/
Cc1ccc(CNC(=O)C2CC3CCCN3C23C(=O)N(C)c2ccccc23)cc1 (configuration not stated)	102	21	-9
O=C(NCc1ccc(Cl)cc1)c1cc(F)c(F)c(F)c1F	104	-7	/
COC(=O)c1ccc(C(=O)OC)c(NC(=O)c2cc3nc(-c4ccc(C)cc4)cc(C(F)(F)F)n3n2)c1	104	/	/
CC(NC(=O)Cn1[nH]c(=O)c2ccccc2c1=O)c1ccc(-n2ccnc2)cc1 (configuration not stated)	97	-4	-9
COc1ccc(-c2nc3cc(C(C)C)ccc3o2)cc1NC(=O)c1ccc(C)c(Cl)c1	108	/	/
COc1ccc(NC(=O)CCCc2nnc3n(C(C)C)c(=O)c4sccc4n23)cc1Cl	119	/	/
CCc1nnc(NC(=O)CCCn2c(=O)oc3ccccc32)s1	103	4	-19
O=c1cc(-c2ccccc2)sc(=O)[nH]1	108	/	5
O=C(O)c1ccccc1NCN1C(=O)c2ccccc2C1=O	100	-436	33
CN(C)CCCO[C@H]1[C@@H](C(O)CO)OC2OC(C)(C)O[C@H]21 (some centres not stated)	100	-10	0
Nc1nnc(CCCn2c(=O)oc3ccccc32)s1	86*	/	-9
Fc1ccc(/C=N/c2nnc3nc[nH]n23)cc1	88*	/	-4
COc1ccc2c(c1)-c1nc(NC(=O)c3ccccc3Br)sc1CC2	103	-4	-23
c1ccc(-c2csc(NC3CCCCC3)n2)cc1	84*	79	-50
Cc1cc(NC(=O)c2ccc3c(c2)NC(=O)c2ccccc2S3)ccc1Br	104	48	-17
CC(=O)Nc1ccc(-n2ccnc2P(=O)(O)c2ccccc2)cc1	94	5	9
COc1ccccc1/C=C1\C(=O)NC(=O)N(C2CCCC2)C1=O	105	11	-58
c1c(SSc2cn3c(n2)CCC3)nc2n1CCC2	99	93*	-45
S=c1[nH]nc(CCCOc2ccc(Cl)cc2Cl)o1	87*	90*	-39
SMILES	Polio RdRp inh	MbtI inh	Mtb MenB inh
Nc1ccc(C(=O)O)c(O)c1	99	-50	8
CCn1c(C(=O)N2CCC(C(=O)N3CCc4ccccc4C3)CC2)cc2occc21	101	3	-22
CC(C)Cc1cc(C(=O)Nc2sc3c(c2C#N)CCC3)no1	102	75	-22
CC1CCC2(CC1)NC(=O)N(NC(=S)NCc1ccc3c(c1)OCO3)C2=O (configuration not stated)	103	67*	-29
Cn1c(=O)[nH]c2c(nc(-c3ccccc3)n2C)c1=O	109	/	5
OC1(C(F)(F)F)CC(C23CC4CC(CC(C4)C2)C3)=NN1 (configuration not stated)	104	-22	9
CC1CCCN(S(=O)(=O)c2cc(C(=O)NCc3ccccc3Cl)n(C)c2)C1 (configuration not stated)	107	/	/
S=c1[nH]c2c(s1)sc1ccccc12	102	91*	-83
CCC(=O)N(c1n[nH]c(=S)s1)C1CC1	/	91*	-13
Cc1cc(C)c(NC(=O)CSc2nc(=O)n(Cc3ccco3)c3c2CCC3)c(C)c1	108	/	/
Clc1cccc(CNCc2cccs2)c1	102	1	38*
O=S1(=O)N=C2CCCCCN2C(c2ccc(Br)cc2)N1 (configuration not stated)	22*	-4	4
Oc1c(C(c2ccc(F)cc2)N2CCCCC2)ccc2cccnc12 (configuration not stated)	105	36	/
CN1CCN(S(=O)(=O)c2ccccc2C(F)(F)F)CC1	89*	4	-13
CCS(=O)(=O)c1ccc(NC(=O)c2ccccc2)c(O)c1	104	/	0
Nc1n[nH]c2cc(=O)[nH]c(O)c12	5.0*	5	-44
Cc1sc2nc(CC(=O)N3CCCC3)[nH]c(=O)c2c1C	75*	67	-53
CS(=O)c1scc(-c2ccc(Cl)cc2)c1C#N (configuration not stated)	106	7	-5
COc1ccc(Cc2nnc3n2N=C(c2ccc(C)c(C)c2)C(C)S3)cc1OC (configuration not stated)	87*	47	-18
CN1C(=O)S/C(=C/c2ccc(-c3ccc(C(=O)O)c(Cl)c3)o2)C1=O	100	-30	-48
CC(=O)NC(NC(C)=O)c1ccccc1	103	-2	-22
